# Screens: PubChem BioAssay, Broad Institute
# An excerpt weighted towards active compounds, which were near 2.2% of everything screened.
# LGR2 antag: inhibitors of bursicon-induced LGR2 CRE-luciferase signal, primary screen, cell-based, HEK293, CRE-luciferase reporter, bursicon stimulation | Drosophila bursicon receptor LGR2 (rickets) | bursicon-stimulated, 4 h | inhibition, % at 9.99 µM | hit rate 0.35% among 380,000 | AID 720647, 2013;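 active = drop in luminescence signal, shown as inhibition above about 50% in the replicate tests, limit read from the data, passing the limit was not always enough; inconclusive = probably only some replicates passing the limit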;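 note: agonist challenge used bursicon conditioned medium at about half maximal strength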
# PAX8 reporter: inhibitors of PAX8-driven TPO luciferase reporter, primary screen, RMG-I cells, single concentration | SteadyGlo, 24 h | inhibition, % at 12.6 µM | hit rate 1.2% among 360,000;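 active = mean replicate inhibition at least 60% with every replicate also reaching 60%; inconclusive = only one of the two criteria is met; inactive = mean below 60% and not all replicates reaching 60%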;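 note: luciferase light reporting Pax8 driven TPO promoter activity; plate controls were median of neutral control wells for no effect and mitoxantrone controls for full effect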
# EWS-Fli inh: EWS/Fli-driven NR0B1 reporter inhibitors, primary screen, A673 cells, NR0B1 luciferase, luminescence, MLPCN library. inhibition, % at 12.6 µM. hit rate 0.67% among 350,000. AID 651661, 2012. viability-normalised;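 active = mean inhibition of at least 50% after viability correction, with every replicate also passing that limit; inconclusive = mean reaches 50% but only one of two replicates passes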;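 note: firefly luciferase signal divided by Alamar Blue viability fluorescence both relative to DMSO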
# EBV LMP1 NFkB: EBV LMP1-driven NF-kappaB luciferase reporter inhibitors, primary screen, cell-based, luminescence, single point; LMP1-induced NF-kappaB luciferase reporter cells; inhibition, % at 12.5 µM; hit rate 0.69% among 350,000; AID 504558, 2011; in the data active = inhibition above about 41%; inconclusive = no clear call, values can overlap the other calls;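 note: 0% = neutral control wells and 100% = reference inhibitor control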
# TRPM1 prom inh: inhibitors of MITF-dependent TRPM1 promoter reporter, primary screen, cell-based, SK-MEL-5, single point, luciferase; AID 488899, 2010; hit rate 0.83% among 330,000; inhibition, % at 12.5 µM; SK-MEL-5 TRPM1 promoter luciferase, 24 h;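 active = mean inhibition across replicates of 60% or more, whatever share of single replicates reaches that level; inconclusive = some that reach 60%, reason not given; inactive = mean inhibition across replicates below 60%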
# Shn3 inh set2: reduction of Shn3 3'UTR firefly luciferase signal, primary screen, Schnurri-3 inhibitor project, cell-based, Clone20 osteoblasts, set 2. Clone20 osteoblast Shn3 3'UTR firefly luciferase, 24 h. hit rate 0.52% among 360,000. AID 588674, 2011. inhibition, % at 12.5 µM;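 active = mean inhibition of at least 75% with every replicate also reaching 75%; inconclusive = mean inhibition at least 75% but some replicate below; inactive = mean inhibition below 75%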;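 note: 0% = median of neutral control wells and 100% = pilot-screen positive control compound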
# The depositor's hits bear a star; ? = inconclusive; nt = no result given.
SMILES,LGR2 antag,PAX8 reporter,EWS-Fli inh,EBV LMP1 NFkB,TRPM1 prom inh,Shn3 inh set2
C[C@H](CO)N1C[C@H](C)[C@H](CN(C)C(=O)NC2CCCCC2)Oc2c(NC(=O)CCCCCC(=O)Nc3ccccc3N)cccc2C1=O,6,nt,nt,nt,nt,nt
COC(=O)C1=C(O)/C(=C\c2ccc(CNC(=O)C(=O)Nc3ccc(C)cc3)o2)N=C1C,nt,nt,nt,-13,9,-5
COc1cc(SC)ccc1C(=O)Nc1ncc(C)s1,102*,84*,81*,74*,65*,41
O=C(Nc1ccccc1)N1C[C@@H]2[C@H](c3ccccc31)[C@H](CO)N2C(=O)c1ccncc1,-13,-62,-28,nt,nt,nt
C[C@@H]1CCCCO[C@H](CN(C)Cc2ccc(Cl)c(Cl)c2)[C@@H](C)CN([C@H](C)CO)C(=O)c2cc(NS(=O)(=O)c3ccc(Cl)cc3)ccc2O1,-9,28,1,nt,nt,nt
CCCN1C[C@H](C)[C@@H](OC)CN(C)C(=O)c2ccc(NC(=O)c3ccc(F)cc3)cc2OC[C@@H]1C,5,5,3,nt,nt,nt
COc1ncc(-c2ccc(N3C(c4ccsc4)=Cc4ccccc4C3CC(C)=O)cc2)cn1 (configuration not stated),4,17,12,nt,nt,nt
Oc1ccc2ccccc2c1CN1CCCC1,39,26,12,-1,24,12
Cn1cccc1C(=O)Nc1nc(-c2ccccn2)cs1,nt,nt,nt,42*,-14,-48
CCN(CC)CCN(C(=O)c1ccc(S(=O)(=O)N(C)C2CCCCC2)cc1)c1nc2c(C)cccc2s1,-4,21,nt,15,11,9
C/C=C/c1cnc2c(c1)C(=O)N([C@H](C)CO)C[C@H](C)[C@H](CN(C)C(=O)C1CCC1)O2,6,nt,3,nt,nt,nt
N=c1c2c(n(Cc3ccc([N+](=O)[O-])cc3)c3c1CCC3)CCCC2,-5,54,33,7,6,2
CCOC(=O)C1(CCOc2ccccc2)CCN(Cc2ccc(OC)c(O)c2)CC1,-29,-13,0,8,-5,19
CCC(=O)N(C)C[C@H]1Oc2ncc(-c3ccc(C)cc3)cc2C(=O)N([C@H](C)CO)C[C@@H]1C,-2,nt,4,nt,nt,nt
CCOc1ccc(-c2c[n+]3c(n2-c2ccccc2)CCCCC3)cc1,28,80*,28,14,43,91*
CC(=O)Nc1ccc(/C=N/NC(=O)CC2CCCCC2)cc1,-22,-12,-9,nt,nt,-10
c1ccc(-n2nnc3c(N4CCOCC4)ncnc32)cc1,83*,nt,nt,53*,14,-3
O=C(Cn1nc(C(F)(F)F)c2c1CCC2)NC1CCCCC1,nt,-3,nt,44*,1,0
C[C@@H]1CCCCO[C@H](CN(C)Cc2ccc(C(F)(F)F)cc2)[C@@H](C)CN([C@H](C)CO)C(=O)c2cc(NC(=O)c3ccccc3)ccc2O1,0,23,0,nt,nt,nt
O=[N+]([O-])c1ccc(N=Nc2ccc(O)cc2O)cc1,nt,81*,nt,-23,-13,5
C[C@@H]1CCCCO[C@H](CN(C)Cc2ccc(C(F)(F)F)cc2)[C@H](C)CN([C@@H](C)CO)C(=O)c2cc(NC(=O)Nc3ccccc3)ccc2O1,12,75*,23,nt,nt,nt
Cc1ccccc1S(=O)(=O)N1CCCCN2[C@H](CO)[C@H](c3ccc(-c4ccccc4)cc3)[C@@H]2C1,nt,9,4,nt,nt,nt
C=C1C(=O)OC2CC1C(O)CC(C)=CCCC(C)=CC(O)CC2C (configuration not stated),nt,101*,4,-3,95*,96*
Cc1ccc(NC(=O)c2cnn(-c3ccccc3)c2C)cc1C,85*,1,56*,8,11,19
CNC(=O)C[C@@H]1CC[C@@H]2[C@@H](COc3ccc(NC(=O)Nc4ccccc4F)cc3C(=O)N2C)O1,-8,6,-2,nt,nt,nt
SMILES,LGR2 antag,PAX8 reporter,EWS-Fli inh,EBV LMP1 NFkB,TRPM1 prom inh,Shn3 inh set2
c1ccc(-c2csc3ncnc(NCC4COc5ccccc5O4)c23)cc1 (configuration not stated),16,52,37,35,42,77
O=S(=O)(CCSc1nc2ccccc2s1)c1nc2ccccc2s1,nt,104*,nt,6,39,-5
O=C(COC(=O)c1c2c(nc3ccccc13)CCN(Cc1ccccc1)C2)Nc1c(F)cccc1F,20,73*,nt,11,7,26
COc1ccccc1C#Cc1ccc([C@H]2[C@@H](C#N)N(C(=O)C3CCCCC3)[C@H]2CO)cc1,nt,73*,63*,nt,nt,nt
CC(C)(C)OC(=O)N[C@@H](Cc1ccccc1)c1nnc(SCC(N)=O)o1,-5,-4,-6,-7,-1,9
CCOC(=O)[C@H]1[C@H]2COc3ccc(C)cc3[C@@H]2N2C(=O)CN(Cc3ccc(Cl)cc3)C(=O)[C@@]12C,11,-8,11,-2,2,-6
C[C@H](CO)N1C[C@H](C)[C@@H](CN(C)C(=O)C2CCCCC2)OCCCC[C@H](C)Oc2ccc(NS(=O)(=O)c3cn(C)cn3)cc2C1=O,2,-5,-10,nt,nt,nt
C[C@H]1CN([C@@H](C)CO)S(=O)(=O)c2ccc(C#Cc3ccccc3F)cc2O[C@@H]1CN(C)CC1CCOCC1,-9,90*,-3,nt,nt,nt
CN(C)CCN(C(=O)CCS(=O)(=O)c1ccccc1)c1nc2c(F)cccc2s1,-10,7,6,-1,-12,-11
O=C(Nc1ccccc1)c1cn2ccccc2n1,?,-17,30,42*,2,-19
O=S(=O)(c1ccccc1)N1CCCCN2[C@H](CO)[C@H](c3ccc(-c4ccccc4F)cc3)[C@@H]2C1,31,22,-24,nt,nt,nt
CC(=O)Nc1nc(C)c(-c2csc(Nc3ccc(O)cc3)n2)s1,nt,nt,nt,45*,46,42
CC(=O)n1cc([C@@H]2C=C(C(=O)N3CCN(Cc4ccccc4)CC3)O[C@H](OCCCCO)C2)c2ccccc21,nt,5,2,nt,nt,nt
O=C(Nc1cccc(Oc2ccc(C(=O)O)c(C(=O)O)c2)c1)c1ccc(-c2ccccc2)cc1,56*,24,11,2,6,-5
CS(=O)(=O)c1ccc(-c2cn3cc(C(=O)O)ccc3n2)cc1,77*,7,1,11,39,8
CC(=O)Nc1nc(C)c(-c2csc(Nc3cccc([N+](=O)[O-])c3)n2)s1,16,nt,nt,50*,45,37
CC(C)(C)c1ccc(/C=N/NC(=O)c2ccccn2)cc1,86*,-5,47,13,-13,0
O=C(Cn1cc(CNC(=O)C2CCCCC2)nn1)Nc1cc(C(F)(F)F)ccc1Cl,7,-10,-1,42*,-7,8
O=C(c1ccncc1)N1CC(=O)N2[C@@H](CO)[C@@H](c3ccc(-c4ccccc4)cc3)[C@@H]2C1,6,1,5,nt,nt,nt
C=CCn1c(SCC(=O)c2[nH]c(C)c(C(=O)OCC)c2C)nc2scc(-c3ccc(OC)cc3)c2c1=O,nt,-1,38,-33,82*,42
COc1ccccc1-c1ccc(C2[C@@H]3CN(S(=O)(=O)c4ccccc4)C[C@H]2N3)cc1 (some centres not stated),-15,-2,53*,nt,nt,nt
CCCC1=Nc2cc(C(=O)NCCCOCC)ccc2Sc2ccccc21,nt,99*,nt,12,72*,17
